# From PubChem BioAssay (NCATS)
# “And” between values parts separate entries of the source, which are not always exact repeats. Equal entries are not always repeated. Inconclusive results are not listed. The source made the active and inactive calls. Unless noted, calls come from the whole dose curve; as a rule, active = well fitted curve in the direction sought with a large enough effect; inconclusive = small, poorly fitted or top-dose-only effect, or another doubt; inactive = no such curve, though single readings can be large; an effect the other way counts as inactive or inconclusive.
# Legend:
# [1] = qHTS Assay for Identifying Gametocytocidal Compounds (AID 743244); note: potency is the fitted concentration of half-maximal effect;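 for max response: % is set by controls: 0 for no effect and ±100 for the full control effect; actives lower the fluorescent signal which means gametocytes are killed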; settings: P. falciparum 3D7 stage III-V gametocytes, alamarBlue, 72 h; max response: stronger effect = lower value
# Procedure, shortened: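 In this qHTS viability screen, late-stage 3D7 gametocytes are incubated with compound for 72 h, then with alamarBlue for 24 h; reduced resorufin fluorescence marks killing.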
# [2] = qHTS profiling for inhibitors of Plasmodium falciparum (3D7) proliferation (AID 743322; call rule not given here;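 note: infected erythrocytes exposed to compound for 72 h before lysis; 100% = DMSO vehicle wells and 0% = 0.29 µM artemisinin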); settings: P. falciparum 3D7 proliferation; at 28.7 µM (top of the series) unless noted
# Procedure, shortened: (§1)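 Erythrocytes infected with P. falciparum (0.3% parasitemia, 2.5% hematocrit) incubated with compounds 72 h at 37 C, 5% CO2. Lysis with saponin/Triton buffer containing SYBR Green I, overnight at room temperature in the dark; DNA fluorescence (485/535 nm) normalised to 0.29 uM artemisinin and DMSO.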
# [3] = qHTS profiling for inhibitors of Plasmodium falciparum (DD2) proliferation (AID 743323; call rule not given here); settings: lower = more inhibition; at 28.7 µM (top of the series) unless noted
# Procedure, shortened: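 Parasite DNA quantified by SYBR Green fluorescence (ex 485, em 535 nm) after saponin/Triton lysis and overnight dark incubation. Cultures: 0.3% parasitemia, 2.5% hematocrit, 72 h, 37 C; data scaled between DMSO and 0.29 uM artemisinin.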
# [4] = qHTS profiling for inhibitors of Plasmodium falciparum (HB3) proliferation (AID 743324); settings: Plasmodium falciparum HB3 blood-stage proliferation; at 28.7 µM (top of the series) unless noted;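 note: 100% = DMSO vehicle wells and 0% = artemisinin-treated control wells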
# Procedure, shortened: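 P. falciparum HB3 grown in erythrocytes (0.3% parasitemia, 2.5% hematocrit final) with compound for 72 h at 37 C, 5% CO2. Parasite DNA detected by SYBR Green after saponin/triton lysis overnight; normalized to 0.29 uM artemisinin and DMSO.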
# [5] = qHTS profiling of the MIPE4 collection as inhibitors of Plasmodium falciparum (3D7) proliferation (AID 743344; call rule not given here;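 note: scaled between DMSO vehicle wells and 0.29 µM artemisinin as full inhibition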); settings: P. falciparum 3D7 in erythrocytes, SYBR Green DNA fluorescence, 72 h; at 28.5 µM (top of the series) unless noted
# Procedure, shortened: as §1
# [6] = qHTS profiling of the MIPE4 collection as inhibitors of Plasmodium falciparum (DD2) proliferation (AID 743345; call rule not given here); settings: P. falciparum Dd2 in erythrocytes, SYBR Green DNA, 72 h; at 28.5 µM (top of the series) unless noted
# Procedure, shortened: as §1
# [7] = qHTS profiling of the MIPE4 collection as inhibitors of Plasmodium falciparum (DD2) proliferation (Rep 2) (AID 743346; call rule not given here); settings: P. falciparum Dd2 in erythrocytes, SYBR Green DNA, 72 h; at 28.5 µM (top of the series) unless noted
# Procedure, shortened: as §1
# [8] = qHTS profiling of the MIPE4 collection as inhibitors of Plasmodium falciparum (HB3) proliferation (AID 743347; call rule not given here;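 note: plate controls were DMSO vehicle wells for no effect and artemisinin wells for full effect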); settings: P. falciparum HB3 in erythrocytes, SYBR Green DNA, 72 h; at 28.5 µM (top of the series) unless noted
# Procedure, shortened: as §1
# [9] = Cell Proliferation Assay Versus the ED40515 IL2 Dependent ATL cell lines (AID 1053195; calls by dose curve); settings: ED40515 IL2-dependent ATL cells
# Procedure, shortened: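 IL2-dependent ED40515 ATL cells grown with IL2, 1000 cells/well in phenol red-free RPMI + 5% FBS, exposed 48 hours at 37C. Viability by CellTiter-Glo luminescence after 15 min at RT; 9.2 uM bortezomib as control.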
# [10] = High-throughput drug toxicity screening in the BPDCN cell line Gen2.2 (AID 1224824; call rule not given here;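 note: cells exposed to compounds for 48 h before reading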); settings: Gen2.2 BPDCN cells; at 45.8 µM (top of the series) unless noted
# Procedure, shortened: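 Gen2.2 cells (500/well) in phenol red-free RPMI with 10% FBS were exposed to compounds for 48 h at 37 °C, 5% CO2. Viability was read by CellTiter-Glo luminescence and normalized to DMSO (100%) and 9.2 uM bortezomib (0%).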
# [11] = qHTS assay for measurement of the activity of small molecule inhibitors on Zika virus induced Caspase-3 activity in human iPSC derived neural progenitor cells (hNPCs) (AID 1224857); note: % of control where 0% means no effect; nearly all actives have a fitted effect of over 65% in size
# Procedure, shortened: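 In medium with heparin 2 ug/ml and cyclopamine 2 uM, hNPCs (350 cells/well) received compound for one hour and then Zika virus at 2 FFU/cell; caspase activity was measured by Caspase-Glo 3/7 luminescence 6 h post-infection.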
# [12] = qHTS assay for measurement of the activity of small molecule inhibitors on Zika virus induced Caspase-3 activity in human astrocytoma cells (AID 1224859);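 note: plate controls were ZIKV-infected untreated cells for no effect and uninfected cells for full effect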
# Procedure, shortened: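 A cell-based luminescent caspase-3/7 assay used SNB-19 cells infected with ZIKV (2 FFU/cell) for 6 h following 1 h compound pretreatment.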
# [13] = qHTS Screen of the MIPE 4.0 Collection Against Ewings Sarcoma (RDES) (AID 1259252); note: nearly all actives have a fitted effect of over 35% in size; note: potency is the fitted concentration of half-maximal effect
# Procedure, shortened: (§2)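 Viability screen: 48 h incubation at 37C, 95% humidity, 5% CO2 with serially titrated compound, followed by CellTiter-Glo readout.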
# [14] = qHTS Screen of the MIPE 4.0 Collection Against Ewings Sarcoma (TC71) (AID 1259253); note: nearly all actives have a fitted effect of over 40% in size; note: potency is the fitted concentration of half-maximal effect
# Procedure, shortened: as §2
# [15] = qHTS Screen of the MIPE 4.0 Collection Against Ewings Sarcoma (EW8) (AID 1259255); note: nearly all actives have a fitted effect of over 35% in size; note: potency is the fitted concentration of half-maximal effect;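 for viability: 100% = DMSO-treated cells and 0% = medium-only wells without cells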
# Procedure, shortened: as §2
# [16] = qHTS assay for cell viability of HEK293 cells (AID 743288); settings: ATP luminescence (CellTiter-Glo), 18 h; max response: stronger effect = lower value; note: nearly all actives have a fitted effect of over 50% in size; note: potency is the fitted concentration of half-maximal effect; for max response: % is set by controls: 0 for no effect and ±100 for the full control effect
# Procedure, shortened: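 Parental HEK293 cells were seeded at 2,000 cells/well, rested at least 5 h at 37 C, then exposed to compounds in DMSO for 18 h at 37 C. Viability was read as ATP-dependent luciferase luminescence after 30 min at room temperature.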
# [17] = qHTS assay for cell viability of the p53RE-bla HCT-116 cell line (AID 743292); note: nearly all actives have a fitted effect of over 55% in size; note: potency is the fitted concentration of half-maximal effect
# Procedure, shortened: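 CellSensor p53RE-bla HCT-116 cells, 4,000/well, preincubated 5 h at 37 C, then exposed to compounds in DMSO for 16 h at 37 C. Viability read as CellTiter-Glo luminescence (intracellular ATP) after 30 min at room temperature.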
# [18] = High-throughput drug toxicity screening in the BPDCN cell line Cal-1 (AID 1224825; call rule not given here); settings: Cal-1 BPDCN cell viability, qHTS; at 45.8 µM (top of the series) unless noted
# Procedure, shortened: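 Cal-1 cells, 500 per well in phenol-red-free RPMI with 10% FBS, exposed to compounds for 48 hours at 37C, 5% CO2. Viability read by CellTiter-Glo luminescence; percent activity normalized to DMSO (100%) and 9.2 uM bortezomib final (0%).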
# [19] = target: Hexokinase-4 (Homo sapiens) + Glucokinase regulatory protein (Homo sapiens) (UniProt P35557+Q14397); assay: qHTS assay for inhibitors of recombinant human GCK-GKRP interaction: HTRF assay (AID 743207);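 note: 0% = DMSO with GCK present and -100% = DMSO wells lacking GCK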
# Sequence of Hexokinase-4 (Homo sapiens) + Glucokinase regulatory protein (Homo sapiens) (P35557 whole entry, looked up): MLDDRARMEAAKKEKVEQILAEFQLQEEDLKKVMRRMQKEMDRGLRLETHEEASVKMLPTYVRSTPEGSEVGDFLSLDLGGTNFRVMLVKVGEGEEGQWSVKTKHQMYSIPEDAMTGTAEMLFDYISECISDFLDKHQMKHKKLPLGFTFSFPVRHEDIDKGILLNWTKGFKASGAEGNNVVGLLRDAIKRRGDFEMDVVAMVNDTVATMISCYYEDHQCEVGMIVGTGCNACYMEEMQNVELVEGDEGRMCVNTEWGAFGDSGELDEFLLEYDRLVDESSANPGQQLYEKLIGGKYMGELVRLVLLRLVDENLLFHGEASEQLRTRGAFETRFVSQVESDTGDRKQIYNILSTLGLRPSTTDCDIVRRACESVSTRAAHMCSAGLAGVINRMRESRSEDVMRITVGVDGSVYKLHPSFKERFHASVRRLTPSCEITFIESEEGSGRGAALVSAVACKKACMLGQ
# Sequence of Hexokinase-4 (Homo sapiens) + Glucokinase regulatory protein (Homo sapiens) (Q14397 whole entry, looked up): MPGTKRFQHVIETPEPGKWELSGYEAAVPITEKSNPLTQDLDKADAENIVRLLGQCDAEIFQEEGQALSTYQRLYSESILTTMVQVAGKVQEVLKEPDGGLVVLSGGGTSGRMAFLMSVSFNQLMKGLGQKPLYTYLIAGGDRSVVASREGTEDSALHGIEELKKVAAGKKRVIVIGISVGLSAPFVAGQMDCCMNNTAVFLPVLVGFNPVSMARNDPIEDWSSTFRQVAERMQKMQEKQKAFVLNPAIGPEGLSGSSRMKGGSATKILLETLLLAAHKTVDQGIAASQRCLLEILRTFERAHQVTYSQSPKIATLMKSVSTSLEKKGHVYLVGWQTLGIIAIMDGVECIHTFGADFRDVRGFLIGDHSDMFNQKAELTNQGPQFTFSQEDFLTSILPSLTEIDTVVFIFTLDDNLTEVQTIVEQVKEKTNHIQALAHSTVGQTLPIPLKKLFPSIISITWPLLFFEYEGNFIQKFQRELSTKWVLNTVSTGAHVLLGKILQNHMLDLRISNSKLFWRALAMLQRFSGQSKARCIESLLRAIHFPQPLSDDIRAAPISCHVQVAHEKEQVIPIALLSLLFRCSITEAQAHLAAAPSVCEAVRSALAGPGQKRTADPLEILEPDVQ
# Procedure, shortened: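 GST-GCK and FLAG-GKRP (5 nM each) were combined with 2 uM S6P in pH 7.1 Hepes/MgCl2/KCl/DTT buffer, then compound and anti-FLAG XL665/anti-GST K antibodies were added. After 60 min at room temperature, HTRF 665/615 nm emission was read.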
compound,measurement,setting,value
C[C@@H]1C[C@H]2[C@@H]3CCC4=CC(=O)C=C[C@]4(C)C3(F)[C@@H](O)C[C@]2(C)[C@@]1(O)C(=O)CO (stereo partly drawn),max response,[1],2.96% (inactive)
same,remaining parasite growth % (stronger effect = lower value),[2],109%
same,"activity, percent of control",[3],95.7%
same,"remaining proliferation (% of control), lower = more inhibition",[4],85.9%
same,"parasite growth, % of DMSO control",[5],71.2%
same,"parasite growth remaining, % of DMSO control (lower = more inhibition)",[6],96%
same,"parasite growth, % of control (lower = inhibition)",[7],146%
same,"growth, % of control",[8],95.5%
same,Potency,[9],2.64 µM (active)
NC(=O)c1ccc(-c2nc(-c3ccc4c(c3)OCO4)c(-c3ccccn3)[nH]2)cc1,remaining parasite growth % (stronger effect = lower value),[2],82.3%
same,"activity, percent of control",[3],88.1%
same,"remaining proliferation (% of control), lower = more inhibition",[4],71.6%
same,"parasite growth, % of DMSO control",[5],42.9%
same,"parasite growth remaining, % of DMSO control (lower = more inhibition)",[6],55.7%
same,"parasite growth, % of control (lower = inhibition)",[7],32.2%
same,"growth, % of control",[8],18.7%
same,Potency,[9],37.2 µM (active)
same,"cell viability, % of control (lower = more cytotoxic)",[10],624%
same,Potency,[11],inactive
same,Potency,[12],inactive
same,Potency,[13],inactive
same,Potency,[14],14.8 µM (active)
same,Potency,[15],16.6 µM (active)
CCCC(CCC)C(=O)O,max response,[1],8.46% (inactive) and 5.84% (inactive)
same,max response,[16],3.06% (inactive) and -3.28% (inactive) and -9.08% (inactive)
same,Potency,[17],inactive
same,"parasite growth remaining, % of DMSO control (lower = more inhibition)",[6],103%
same,"growth, % of control",[8],111%
same,"cell viability, % of control (lower = more cytotoxic)",[10],83.8%
same,viability (% of control),[18],100%
same,Potency,[11],inactive
same,Potency,[12],inactive
same,Potency,[13],inactive
same,Potency,[14],inactive
same,Potency,[15],inactive
Cc1cc2c(C(C)C)c(O)c(O)c(C=O)c2c(O)c1-c1c(C)cc2c(C(C)C)c(O)c(O)c(C=O)c2c1O,Potency,[16],35.5 µM (active)
same,Potency,[17],12.6 µM (active)
same,remaining parasite growth % (stronger effect = lower value),[2],5.05% and 5.11%
same,"activity, percent of control",[3],13.9% and 10.5%
same,"remaining proliferation (% of control), lower = more inhibition",[4],-0.222% and 1.83%
same,"parasite growth, % of DMSO control",[5],8.6%
same,"parasite growth remaining, % of DMSO control (lower = more inhibition)",[6],15%
same,"parasite growth, % of control (lower = inhibition)",[7],19.3%
same,"growth, % of control",[8],14.8%
same,"cell viability, % of control (lower = more cytotoxic)",[10],14.5%
same,viability (% of control),[18],6.4%
same,Potency,[11],inactive
same,Potency,[12],inactive
same,Potency,[13],10.5 µM (active)
same,Potency,[14],13.2 µM (active)
same,Potency,[15],11.8 µM (active)
CCn1c(-c2nonc2N)nc2c(C#CC(C)(C)O)ncc(OC[C@H]3CCCNC3)c21,Potency,[1],23.5 µM (active)
same,remaining parasite growth % (stronger effect = lower value),[2],5.66%
same,"activity, percent of control",[3],2.74%
same,"remaining proliferation (% of control), lower = more inhibition",[4],2.14%
same,"parasite growth, % of DMSO control",[5],5.72%
same,"parasite growth remaining, % of DMSO control (lower = more inhibition)",[6],11.8%
same,"parasite growth, % of control (lower = inhibition)",[7],13.9%
same,"growth, % of control",[8],3.2%
same,"cell viability, % of control (lower = more cytotoxic)",[10],64.9%
same,viability (% of control),[18],8.62%
same,Potency,[11],inactive
same,Potency,[12],inactive
same,Potency,[13],23.5 µM (active)
same,Potency,[14],18.7 µM (active)
same,Potency,[15],23.5 µM (active)
NC(N)=NC(=O)c1nc(Cl)c(N)nc1N,outcome,[19],inactive
same,max response,[16],-10.2% (inactive)
same,Potency,[17],inactive
same,"cell viability, % of control (lower = more cytotoxic)",[10],12.8%
same,viability (% of control),[18],23.5%
same,Potency,[11],inactive
same,Potency,[12],inactive
same,Potency,[13],inactive
same,Potency,[14],inactive
same,Potency,[15],inactive
CC(C[N+](C)(C)C)OC(N)=O (stereo not drawn),outcome,[19],inactive
same,max response,[1],11.1% (inactive)
same,"parasite growth, % of DMSO control",[5],102%
same,"parasite growth remaining, % of DMSO control (lower = more inhibition)",[6],101%
same,"parasite growth, % of control (lower = inhibition)",[7],96.7%
same,"growth, % of control",[8],69.1%
same,"cell viability, % of control (lower = more cytotoxic)",[10],120%
same,viability (% of control),[18],120%
same,Potency,[11],inactive
same,Potency,[12],inactive
same,Potency,[13],inactive
same,Potency,[14],inactive
same,Potency,[15],inactive
Cc1c(C)c2c(c(C)c1O)CCC(C)(COc1ccc(CC3SC(=O)NC3=O)cc1)O2 (stereo not drawn),max response,[16],-10.3% (inactive)
same,remaining parasite growth % (stronger effect = lower value),[2],93.1%
same,"activity, percent of control",[3],80%
same,"remaining proliferation (% of control), lower = more inhibition",[4],46.8%
same,"parasite growth, % of DMSO control",[5],35.4%
same,"parasite growth remaining, % of DMSO control (lower = more inhibition)",[6],83.4%
same,"growth, % of control",[8],62.4%
same,"cell viability, % of control (lower = more cytotoxic)",[10],31.1%
same,viability (% of control),[18],91.7%
same,Potency,[11],inactive
same,Potency,[12],inactive
same,Potency,[13],inactive
same,Potency,[14],inactive
same,Potency,[15],inactive
